Assay results published in ChEMBL document CHEMBL3988442, “University of Dundee, Small-Polar-MMV Screening Library” (2021).
For some assays here: Potency and affinity values are given separately.

How the values were obtained:
Parameters in all cases: scale not given: direction of the effect not stated beside the values
[1] = molecular target: Protein translocase subunit SecA (Escherichia coli (strain K12)) (UniProt P10408); experiment: Assay to Identify E. coli SecA ATPase Inhibitors; format: functional; conditions: 30 µM
[2] = molecular target: T1, Ubiquitin-activating enzyme e1, putative (Leishmania donovani (strain BPK282A1)) (UniProt E9BSI1); experiment: Leishmania donovani Ubiquitin Activating Enzyme (LdE1); format: functional; conditions: 30 µM
T1 sequence (whole entry): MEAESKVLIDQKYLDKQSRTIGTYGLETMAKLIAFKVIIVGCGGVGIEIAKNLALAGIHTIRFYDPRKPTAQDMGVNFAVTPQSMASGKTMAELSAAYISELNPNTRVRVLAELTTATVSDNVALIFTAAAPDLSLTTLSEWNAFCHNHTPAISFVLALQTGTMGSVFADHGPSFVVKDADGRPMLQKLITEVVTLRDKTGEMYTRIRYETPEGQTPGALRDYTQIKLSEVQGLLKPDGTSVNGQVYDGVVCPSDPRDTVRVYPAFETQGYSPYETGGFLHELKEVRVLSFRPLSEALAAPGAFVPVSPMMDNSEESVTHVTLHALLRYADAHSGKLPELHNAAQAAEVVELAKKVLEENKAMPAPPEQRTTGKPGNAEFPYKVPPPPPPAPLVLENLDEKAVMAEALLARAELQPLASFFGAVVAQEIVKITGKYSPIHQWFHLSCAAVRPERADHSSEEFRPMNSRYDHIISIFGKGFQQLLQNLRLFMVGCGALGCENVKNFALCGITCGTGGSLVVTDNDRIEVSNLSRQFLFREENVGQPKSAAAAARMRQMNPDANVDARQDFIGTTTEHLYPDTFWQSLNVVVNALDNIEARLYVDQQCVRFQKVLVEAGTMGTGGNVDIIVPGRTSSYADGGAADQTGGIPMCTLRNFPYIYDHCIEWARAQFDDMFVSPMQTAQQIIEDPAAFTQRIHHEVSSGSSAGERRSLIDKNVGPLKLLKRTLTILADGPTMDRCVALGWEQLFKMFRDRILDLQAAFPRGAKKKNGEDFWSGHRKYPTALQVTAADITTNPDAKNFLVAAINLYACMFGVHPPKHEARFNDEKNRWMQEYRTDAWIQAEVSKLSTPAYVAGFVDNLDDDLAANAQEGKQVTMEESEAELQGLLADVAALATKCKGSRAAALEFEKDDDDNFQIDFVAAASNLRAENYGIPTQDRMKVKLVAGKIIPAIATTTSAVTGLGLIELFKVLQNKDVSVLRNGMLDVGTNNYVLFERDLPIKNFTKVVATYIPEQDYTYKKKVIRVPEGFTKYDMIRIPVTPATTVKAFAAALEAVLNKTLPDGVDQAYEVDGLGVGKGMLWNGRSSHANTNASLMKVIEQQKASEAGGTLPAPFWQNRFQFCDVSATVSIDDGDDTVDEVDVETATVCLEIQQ

[3] = molecular target: AMP-activated protein kinase, AMPK (Homo sapiens) (UniProt P54646+O43741+P54619+Q9UGJ0+Q9Y478+Q13131+Q9UGI9); experiment: AMP-dependent Kinase enzyme assay. An in vitro enzyme assay that detects ADP turnover that is directly proportional to AMPK activity. This uses naive AMPK that is activated during the assay with MK-8722; format: functional; conditions: 30 µM
[4] = molecular target: Sialic acid-binding Ig-like lectin 9 (Homo sapiens) (UniProt Q9Y336); experiment: Hs-Siglec9 ALPHAscreen SOP 20170721; conditions: 10 µM
Trypanosoma cruzi = experiment: Trypanosoma cruzi phosphomannomutase and mannose-1-phosphate guanylyltransferase assay; format: functional; conditions: 10 µM
[5] = molecular target: T2, Arginase-2, mitochondrial (Homo sapiens) (UniProt P78540); experiment: in vitro enzyme assay to detect the production of urea directly proportional to the activity of Arginase II; format: functional; conditions: 33.3 µM; note: in the data most compounds retested in dose-response had high values
T2 sequence (whole entry): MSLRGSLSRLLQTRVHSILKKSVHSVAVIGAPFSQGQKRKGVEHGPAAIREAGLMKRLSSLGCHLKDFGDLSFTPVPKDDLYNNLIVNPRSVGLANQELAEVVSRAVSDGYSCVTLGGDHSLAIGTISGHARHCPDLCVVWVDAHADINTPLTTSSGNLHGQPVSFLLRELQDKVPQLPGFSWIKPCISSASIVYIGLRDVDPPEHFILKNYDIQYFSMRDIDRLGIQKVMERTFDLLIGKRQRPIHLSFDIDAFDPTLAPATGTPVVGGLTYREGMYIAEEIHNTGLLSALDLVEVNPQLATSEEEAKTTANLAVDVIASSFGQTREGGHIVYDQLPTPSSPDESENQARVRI

[6] = molecular target: T3, Proteasome subunit beta (Trypanosoma cruzi) (UniProt O96673); experiment: Trypanosoma cruzi proteasome chymotrypsin-like activity (TcProtChymo) assay.; note: in the data most compounds retested in dose-response had high values; format: functional; conditions: 9.37 µM
T3 sequence (whole entry): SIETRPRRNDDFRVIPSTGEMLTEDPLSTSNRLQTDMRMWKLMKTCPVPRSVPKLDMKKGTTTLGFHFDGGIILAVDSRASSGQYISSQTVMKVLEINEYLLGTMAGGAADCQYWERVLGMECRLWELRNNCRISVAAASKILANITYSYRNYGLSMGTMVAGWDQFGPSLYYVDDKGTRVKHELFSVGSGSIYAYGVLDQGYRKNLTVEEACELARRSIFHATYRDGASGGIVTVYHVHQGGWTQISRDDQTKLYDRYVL

Homo sapiens = organism: Homo sapiens; experiment: To identify inhibition of the IFN signalling (Jak-Stat) pathway via expression of an eGFP reporter gene under the control of an IFN-stimulated response element (ISRE) containing MxA promoter.; format: functional; conditions: 30 µM
[7] = molecular target: T4, Tyrosyl-tRNA synthetase, putative (Trypanosoma cruzi (strain CL Brener)) (UniProt Q4DSP6); experiment: Trypanosoma cruzi tyrosyl tRNA synthetase (TcYRS) _High Tyrosine SOP; format: functional; conditions: 30 µM; note: in the data most compounds retested in dose-response had high values
T4 sequence (whole entry): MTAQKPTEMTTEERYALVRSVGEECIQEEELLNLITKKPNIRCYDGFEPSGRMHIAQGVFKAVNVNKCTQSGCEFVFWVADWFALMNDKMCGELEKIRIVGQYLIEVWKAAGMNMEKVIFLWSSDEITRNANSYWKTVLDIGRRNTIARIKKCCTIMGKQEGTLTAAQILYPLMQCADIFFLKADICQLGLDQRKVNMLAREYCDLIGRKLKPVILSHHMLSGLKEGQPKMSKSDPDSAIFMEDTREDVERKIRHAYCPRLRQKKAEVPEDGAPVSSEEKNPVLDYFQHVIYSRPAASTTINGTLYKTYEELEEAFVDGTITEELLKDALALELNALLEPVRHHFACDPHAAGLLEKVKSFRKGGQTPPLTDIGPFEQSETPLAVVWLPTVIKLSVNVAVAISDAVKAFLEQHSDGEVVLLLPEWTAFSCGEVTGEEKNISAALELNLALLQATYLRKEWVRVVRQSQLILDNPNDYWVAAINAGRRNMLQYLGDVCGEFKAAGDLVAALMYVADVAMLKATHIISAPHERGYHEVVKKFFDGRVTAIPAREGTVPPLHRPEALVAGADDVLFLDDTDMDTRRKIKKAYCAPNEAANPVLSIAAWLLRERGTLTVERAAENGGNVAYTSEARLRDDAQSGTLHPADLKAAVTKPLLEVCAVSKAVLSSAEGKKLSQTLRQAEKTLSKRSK

[8] = molecular target: T4, Tyrosyl-tRNA synthetase, putative (Trypanosoma cruzi (strain CL Brener)); experiment: Trypanosoma cruzi tyrosyl tRNA synthetase (TcYRS) SOP; format: functional; conditions: 30 µM
[9] = molecular target: Chromo domain-containing protein 1 (Saccharomyces cerevisiae (strain ATCC 204508 / S288c) (Baker's yeast)) (UniProt P32657); experiment: ScCHD-1 Enzyme Inhibition Assay; format: functional; conditions: 30 µM; note: in the data most compounds retested in dose-response had high values
Sequence of Chromo domain-containing protein 1 (Saccharomyces cerevisiae (strain ATCC 204508 / S288c) (Baker's yeast)) (P32657 whole entry, the tested form may be a part): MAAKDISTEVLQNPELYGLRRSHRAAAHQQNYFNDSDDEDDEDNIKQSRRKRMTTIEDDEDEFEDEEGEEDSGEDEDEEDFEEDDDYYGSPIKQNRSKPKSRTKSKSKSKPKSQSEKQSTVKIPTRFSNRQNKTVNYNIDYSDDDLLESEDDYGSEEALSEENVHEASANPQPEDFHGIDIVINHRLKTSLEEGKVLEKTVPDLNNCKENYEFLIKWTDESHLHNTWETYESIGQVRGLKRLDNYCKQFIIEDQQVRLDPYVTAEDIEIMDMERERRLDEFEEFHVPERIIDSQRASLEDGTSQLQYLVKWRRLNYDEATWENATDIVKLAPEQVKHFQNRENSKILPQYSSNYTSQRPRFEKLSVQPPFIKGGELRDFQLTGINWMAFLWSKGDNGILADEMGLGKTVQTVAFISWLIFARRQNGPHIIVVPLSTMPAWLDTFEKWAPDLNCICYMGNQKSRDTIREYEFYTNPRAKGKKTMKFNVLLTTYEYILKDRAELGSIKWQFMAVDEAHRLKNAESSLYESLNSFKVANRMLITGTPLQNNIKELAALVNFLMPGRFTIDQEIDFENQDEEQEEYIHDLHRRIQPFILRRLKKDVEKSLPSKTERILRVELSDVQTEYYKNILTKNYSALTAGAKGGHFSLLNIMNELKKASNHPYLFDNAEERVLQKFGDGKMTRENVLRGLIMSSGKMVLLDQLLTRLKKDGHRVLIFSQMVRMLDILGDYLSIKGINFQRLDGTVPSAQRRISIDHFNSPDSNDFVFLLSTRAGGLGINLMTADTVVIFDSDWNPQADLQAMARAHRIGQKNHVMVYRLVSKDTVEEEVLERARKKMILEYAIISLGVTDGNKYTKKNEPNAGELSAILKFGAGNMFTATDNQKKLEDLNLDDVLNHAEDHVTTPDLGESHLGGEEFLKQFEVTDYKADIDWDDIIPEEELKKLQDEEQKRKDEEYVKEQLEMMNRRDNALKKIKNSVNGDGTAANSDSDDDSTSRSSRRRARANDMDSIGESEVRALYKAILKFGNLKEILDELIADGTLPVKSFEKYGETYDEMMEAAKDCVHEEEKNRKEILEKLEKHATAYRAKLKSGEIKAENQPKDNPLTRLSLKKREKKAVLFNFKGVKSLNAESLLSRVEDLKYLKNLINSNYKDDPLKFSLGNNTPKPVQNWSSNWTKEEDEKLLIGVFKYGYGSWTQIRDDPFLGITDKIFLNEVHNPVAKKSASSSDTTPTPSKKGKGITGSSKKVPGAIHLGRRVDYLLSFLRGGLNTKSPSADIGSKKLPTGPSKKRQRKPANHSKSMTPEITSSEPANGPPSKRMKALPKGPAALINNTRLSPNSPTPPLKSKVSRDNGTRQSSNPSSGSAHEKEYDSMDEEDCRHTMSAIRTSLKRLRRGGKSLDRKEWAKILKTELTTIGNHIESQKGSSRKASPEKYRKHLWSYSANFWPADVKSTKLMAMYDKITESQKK

Sequence of Sialic acid-binding Ig-like lectin 9 (Homo sapiens) (Q9Y336 whole entry): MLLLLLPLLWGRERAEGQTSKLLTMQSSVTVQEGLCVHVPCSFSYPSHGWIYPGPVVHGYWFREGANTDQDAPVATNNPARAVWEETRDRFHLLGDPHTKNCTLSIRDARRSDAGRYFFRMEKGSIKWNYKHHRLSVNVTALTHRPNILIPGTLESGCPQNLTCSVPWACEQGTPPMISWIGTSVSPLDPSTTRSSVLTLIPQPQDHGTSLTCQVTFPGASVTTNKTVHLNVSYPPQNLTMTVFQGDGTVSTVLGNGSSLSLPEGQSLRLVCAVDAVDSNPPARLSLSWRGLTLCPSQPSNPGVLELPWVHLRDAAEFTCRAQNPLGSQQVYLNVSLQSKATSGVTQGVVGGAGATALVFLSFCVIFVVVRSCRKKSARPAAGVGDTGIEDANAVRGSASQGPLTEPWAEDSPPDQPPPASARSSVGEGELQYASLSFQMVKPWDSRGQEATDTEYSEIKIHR
Sequence of Protein translocase subunit SecA (Escherichia coli (strain K12)) (P10408 whole entry): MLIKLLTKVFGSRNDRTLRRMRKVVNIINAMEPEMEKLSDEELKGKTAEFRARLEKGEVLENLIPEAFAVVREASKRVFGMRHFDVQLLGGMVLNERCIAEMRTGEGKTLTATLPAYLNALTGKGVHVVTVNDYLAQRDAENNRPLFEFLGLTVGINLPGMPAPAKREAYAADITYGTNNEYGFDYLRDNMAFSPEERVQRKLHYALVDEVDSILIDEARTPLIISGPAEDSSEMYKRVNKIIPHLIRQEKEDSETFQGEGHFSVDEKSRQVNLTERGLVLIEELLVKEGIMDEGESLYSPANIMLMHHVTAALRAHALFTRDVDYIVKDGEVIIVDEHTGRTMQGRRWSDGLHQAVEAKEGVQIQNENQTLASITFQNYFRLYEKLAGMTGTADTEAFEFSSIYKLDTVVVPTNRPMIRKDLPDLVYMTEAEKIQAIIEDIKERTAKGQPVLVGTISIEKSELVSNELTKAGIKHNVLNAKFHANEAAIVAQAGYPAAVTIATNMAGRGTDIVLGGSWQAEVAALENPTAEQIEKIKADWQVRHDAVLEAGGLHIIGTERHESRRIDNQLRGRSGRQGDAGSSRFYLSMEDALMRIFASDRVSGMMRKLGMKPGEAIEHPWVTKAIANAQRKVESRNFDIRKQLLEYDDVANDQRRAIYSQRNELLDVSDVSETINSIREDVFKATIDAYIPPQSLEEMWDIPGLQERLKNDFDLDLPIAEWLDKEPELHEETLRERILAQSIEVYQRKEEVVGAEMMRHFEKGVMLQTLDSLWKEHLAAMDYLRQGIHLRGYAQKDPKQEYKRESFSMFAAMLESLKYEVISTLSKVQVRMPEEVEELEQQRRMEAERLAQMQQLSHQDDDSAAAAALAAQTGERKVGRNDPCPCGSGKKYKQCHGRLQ

| SMILES | Percent Effect [1] [%] | Percent Effect [2] [%] | Percent Effect [3] [%] | Percent Effect [4] [%] | Percent Effect (Trypanosoma cruzi) [%] | Percent Effect [5] [%] | Percent Effect [6] [%] | Percent Effect (Homo sapiens) [%] | Percent Effect [7] [%] | Percent Effect [8] [%] | Percent Effect [9] [%] |
| --- | --- | --- | --- | --- | --- | --- | --- | --- | --- | --- | --- |
| Cc1cc(CN2CCOCS2(=O)=O)ccc1F | 2.12 | 5.41 | -2.01 | 3.16 | -5.21 | 4.29 | 16.4 | 9.21 | 4.76 | 4.88 | -2.56 |
| COCC(=O)NCc1cccc(Br)c1 | -0.913 | 18.4 | -5.98 | -7.74 | 4.89 | 1.92 | 11.4 | 13.3 | 4.41 | 19.5 | -12.7 |
| NC(=O)C1CCN(Cn2nc(-c3ccccc3)oc2=O)CC1 | -1.26 | 15.6 | 6.06 | 6.43 | 1.08 | -56.5 | 20.3 | 2.82 | 4.3 | 16.1 | -5.92 |
| C=Cn1ncc(CN2C[C@@H]3CCCN3C[C@@H]2Cc2ccccc2)c1C | -3.58 | 4.05 | 3.48 | 4.39 | 2.37 | 0.696 | 11.2 | 26.4 | 6.45 | 14.3 | -13 |
| Cc1noc(C)c1CN1CC[C@H]2OCC[C@@H](C(=O)N3CCCO3)[C@@H]2C1 | -8.03 | 16 | -5.74 | -1.2 | 5.02 | -43.5 | 14.7 | -8.37 | -1.04 | 2.5 | -6.96 |
| Cc1cc(C(=O)N2CCN(C(=O)Cc3ccccn3)CC2)c(C)s1 | -3.63 | 6.33 | 1.98 | -0.00439 | -1.54 | -11 | 4.8 | -10.2 | 7.29 | 7.59 | 5.75 |
| COC(=O)c1cccn1C1CCN(C(=O)c2cn[nH]c2C)CC1 | -3.48 | 10.4 | 0.41 | 9.63 | 4.31 | 0.356 | 8.11 | 21 | 6.8 | 19.5 | -9.12 |
| CN1CCOC(CNCc2cccc(OCc3ccccn3)c2)C1 (configuration not stated) | -5.11 | 5.06 | -8.27 | 12.2 | 3.87 | -1.9 | -4.18 | -5.19 | 7.39 | 11.4 | -2.11 |
| Cc1occc1C(=O)N1CCOCC2(CCN(Cc3nccs3)C2)C1 (configuration not stated) | -0.601 | 2.6 | 0.286 | 7.22 | -0.688 | 5.52 | 9.82 | -13.2 | -3.23 | -6.17 | 2.92 |
| O=C(C1CC=CC1)N1CCc2c(COCc3ccncc3)cncc2C1 | 0.346 | 5.48 | 3.39 | 12.2 | 0.198 | -1.2 | 29.9 | -4.59 | 11.5 | 11.1 | -4.36 |
| COc1cccc(CNCCc2cc(F)cc3c2OCOC3)c1 | -2.14 | 1.39 | -14.2 | 27 | 6.51 | 3.53 | 8.42 | 1.36 | 0 | 5.13 | -4.8 |
| Cc1nn(C)c(N2CCOCC2)c1CNC(C)c1cccnc1 (configuration not stated) | -3.55 | 6.94 | -10.5 | 21.7 | 2.62 | 7.95 | 11.4 | -22.8 | 3.16 | 10.3 | -6.39 |
| CS(=O)(=O)NC[C@]12COC[C@H]1CN(C(=O)C1CCCCC1)C2 | -1.23 | 0 | 2.98 | -0.175 | -1.47 | 14.3 | 17.7 | -0.518 | -20.5 | -25.6 | 3.02 |
| CC(C)CN1CCN(C(=O)Nc2cc(C(F)(F)F)c[nH]c2=O)CC1 | -3.29 | 2.6 | 6.98 | 4.09 | -2.06 | 2.13 | 3.55 | 20.1 | 5.83 | 12.2 | -7.11 |
| O=C(NC1CCC1)[C@@H]1C[C@@H]2CCN(Cc3cccs3)C[C@@H]2O1 | -2.68 | -2.67 | 10.9 | -2.43 | -0.197 | 2.56 | 7.67 | 28.3 | 3.19 | 11.5 | -2.54 |
| c1cnc(N2CCOC3(CCN(CC4CCCCC4)CC3)C2)nc1 | 0.617 | 13.3 | 14.1 | -0.802 | -5.12 | -2.1 | 14.7 | 10.1 | 5.32 | 11.5 | -3.47 |
| COc1ccc([C@@H]2CN(C(=O)CCC(F)(F)F)C[C@H]2NC(C)=O)cc1 | -3.18 | 2.67 | 0.154 | -0.127 | -2.63 | 2.6 | 16.7 | 1.55 | 6.01 | 8.64 | -6.25 |
| CC(Cn1cccn1)NC(=O)Nc1nccs1 (configuration not stated) | -5.47 | 10.4 | 1.39 | 4.54 | -3.37 | 0.712 | 5.57 | 17.5 | 4.85 | 19.5 | -5.22 |
| Cc1ccc(C(=O)CCC(=O)N2CCC(c3nncn3C)CC2)cc1 | -8.28 | 15.6 | -6.09 | 19.9 | 5.24 | 1.78 | 11.3 | 9.84 | 5.83 | 24.4 | -1.85 |
| CN1CCN(CCCNC(=O)c2cc(Cl)c3c(c2)OCO3)CC1 | 0.405 | 9.72 | -11.6 | 9.36 | 3.6 | 10.6 | 27 | -22.6 | 3.16 | 15.4 | -2.83 |
| Cc1ccc(-c2nnc(CN3CCc4cnc(C)nc4C3)o2)cc1 | -4.56 | 0 | -17.5 | 15.5 | 11.2 | -13.9 | 10.4 | 15.6 | 18.8 | 30.5 | -10.7 |
| CCc1n[nH]c(C2CN(C(=O)c3cnc[nH]3)CCO2)n1 (configuration not stated) | -4.08 | 7.79 | 7.86 | 7.55 | 0.686 | 4.84 | 9.62 | 1.28 | 2.86 | -11.8 | -9.8 |
